Test results reported in paper PMC12864922, “TDP-43 directly inhibits mRNA accumulation in neurites through modulation of mRNA stability”.
Changes are numbered by the printed parent chain. Whole data set: some 9,900 sequences, median “r (bound/input frequency ratio)” near 0.7, cut for the highest 2% near 6.5. Many of the other results were omitted from the sample, so the highest values are more common in it than they were.

B1: ENSMUSG00000032194.180|Kank2|82:88;185:189 (ssRNA)
RNA: GGGAGUUCUACAGUCCGACGAUCGCUUCGAUAUCCGCAUGCUAUGGCCUCAGAGCACUCCCAGAACUAGCUUAAAGUGACAGGCUUUGCUGAAAUCCAAAGGGACAAAAGAGUAGUUUUAUGUUACACACAUUGUUUUUAAUGCCCUGGAGCUCCUGCUGGUGACAGGAGAGACAGACAGGCUGCACCUUUCUCUAACUGGGGUUCCUUUCUGGCCCCAGGAUCUCACACACGUUCGUGGGGGGAUUUUGUUGUUGUUUCUUUGUUUCUUUUCUUCAUAAAGAAGAAAAAGGAAACAACUUCUCUCUUGCGGUCGCACUAGUGUGGAAUUCUCGGGUGUCAAGG
B2: ENSMUSG00000061578.618|Ksr2 (ssRNA)
RNA: GGGAGUUCUACAGUCCGACGAUCGCUUCGAUAUCCGCAUGCUAGUGGCUUGCCUGGCUGGCCUGUGAUAUAGUGGACUGUCUUAGUGAUCGGACUUCAGGGAGCAACCUAUAGGAAAUGCAAAGGCUUAGAGGGGACGGACAGCUCCCUGACCCUGGAUGGCCAGGAAUGGUGCUAGCUAGGGUGUGAGCCAAGCCCUUGAGGCUACUGUGAGUUAUGAGAUGUGUCCAACCCUCAGCCCACAGACUGCAUAUGCCCCAGGACAGCUGUGAAGGUGACCCAAUACAAAAUCGUAAACUAACUUCUCUUGCGGUCGCACUAGUGUGGAAUUCUCGGGUGUCAAGG
B3: ENSMUSG00000061578.593|Ksr2 (ssRNA)
RNA: GGGAGUUCUACAGUCCGACGAUCGCUUCGAUAUCCGCAUGCUAUCUGGGAUAAAAAAAAAAAGUCAAAAGAAAUAAAAUAUGAUUCAGGCAAAUUCAAUGCAACUCAAAAUUUCCACCAAUCCCAUAUUGUCCCUAGCAAUGACAAAAUUAUUUGCAAGACAGACCCUGUGACCUGUAGAGGCAAAAUAUAUGGUGGCUUGCCUGGCUGGCCUGUGAUAUAGUGGACUGUCUUAGUGAUCGGACUUCAGGGAGCAACCUAUAGGAAAUGCAAAGGCUUAGAGGGGACGGACAGCUCCCUGACCCUCUUGCGGUCGCACUAGUGUGGAAUUCUCGGGUGUCAAGG
B4: ENSMUSG00000061578.1182|Ksr2 (ssRNA)
RNA: GGGAGUUCUACAGUCCGACGAUCGCUUCGAUAUCCGCAUGCUAUGUCCUCGGGUGUCUCUGCUGUAUAUAGGCCAGUCACAAGCCCUUCUAAAAGCCUGCUCUUGUCUGCUUUUGUUUCUCCACCAUGCCCCCUGCCACCUCUUCUGACAGUGCUCAGAUUUAUCAGCCACCUGACCCACAGACCCAUAUGGACACACUAGAAAGCCCAUCCUAGGUCUUUCCAUGGUCUCUCACACCCCUGUCCCCGUCCCCUCCACCCCCCGGCAGCAUGCUUCACUCUAUGAAUGAGCCGCUGGGAUAUUCUCUUGCGGUCGCACUAGUGUGGAAUUCUCGGGUGUCAAGG
B5: ENSMUSG00000061578.1472|Ksr2|6:10 (ssRNA)
RNA: GGGAGUUCUACAGUCCGACGAUCGCUUCGAUAUCCGCAUGCUAGAUAGCAUACUGAAUAAAUGGAUGGAUGGAUGGAUUGAUUUGUGAAUGAAUGGAUGAAUGGAUGGGUAGGUGGGUGGAUGCAUAGGCAAGUAGAUGAAUGAAUAUGUGGGUAGAAGGGUGAGUGGGUGGAUGAAUGGAUGGAUAGGUUGGUAGGUUAAUGUAUUCGUGGAUGGGUGAAUGGAUGGAUGGAUAGAUAGAUGGGAAGGUGGAUGGACAGAUGGAUGGAUGGAUAGAUAGAUGGACAGGUGGUUGGUGGAUAACUCUUGCGGUCGCACUAGUGUGGAAUUCUCGGGUGUCAAGG
B6: ENSMUSG00000061578.1466|Ksr2|42:46 (ssRNA)
RNA: GGGAGUUCUACAGUCCGACGAUCGCUUCGAUAUCCGCAUGCUAUAUGAAUGAAUGGAUGAAUGGAUGGGUGAAUGGAUGGAUAGCAUACUGAAUAAAUGGAUGGAUGGAUGGAUUGAUUUGUGAAUGAAUGGAUGAAUGGAUGGGUAGGUGGGUGGAUGCAUAGGCAAGUAGAUGAAUGAAUAUGUGGGUAGAAGGGUGAGUGGGUGGAUGAAUGGAUGGAUAGGUUGGUAGGUUAAUGUAUUCGUGGAUGGGUGAAUGGAUGGAUGGAUAGAUAGAUGGGAAGGUGGAUGGACAGAUGGAUGCUCUUGCGGUCGCACUAGUGUGGAAUUCUCGGGUGUCAAGG
B7: ENSMUSG00000061578.1469|Ksr2 (ssRNA)
RNA: GGGAGUUCUACAGUCCGACGAUCGCUUCGAUAUCCGCAUGCUAUGGAUGGGUGAAUGGAUGGAUAGGUAUGUGAAUAAAUGGAUGGAUGGAUGGAUUGAUUUGUGAAUGAAUGGAUGAAUGGAUGGGUAGGUGGGUGGAUGCAUAGGCAAGUAGAUGAAUGAAUAUGUGGGUAGAAGGGUGAGUGGGUGGAUGAAUGGAUGGAUAGGUUGGUAGGUUAAUGUAUUCGUGGAUGGGUGAAUGGAUGGAUGGAUAGAUAGAUGGGAAGGUGGAUGGACAGAUGGAUGGAUGGAUAGAUAGAUGGACUCUUGCGGUCGCACUAGUGUGGAAUUCUCGGGUGUCAAGG
B8: ENSMUSG00000061578.1467|Ksr2|36:40 (ssRNA)
RNA: GGGAGUUCUACAGUCCGACGAUCGCUUCGAUAUCCGCAUGCUAUGAAUGGAUGAAUGGAUGGGUGAAUGGAUGGAUAGCAUACUGAAUAAAUGGAUGGAUGGAUGGAUUGAUUUGUGAAUGAAUGGAUGAAUGGAUGGGUAGGUGGGUGGAUGCAUAGGCAAGUAGAUGAAUGAAUAUGUGGGUAGAAGGGUGAGUGGGUGGAUGAAUGGAUGGAUAGGUUGGUAGGUUAAUGUAUUCGUGGAUGGGUGAAUGGAUGGAUGGAUAGAUAGAUGGGAAGGUGGAUGGACAGAUGGAUGGAUGGACUCUUGCGGUCGCACUAGUGUGGAAUUCUCGGGUGUCAAGG
B9: ENSMUSG00000061578.1469|Ksr2|24:28 (ssRNA)
RNA: B7 RNA with G67C, U68A, A69U, U70A, G71C
B10: ENSMUSG00000061578.1468|Ksr2|30:34 (ssRNA)
RNA: GGGAGUUCUACAGUCCGACGAUCGCUUCGAUAUCCGCAUGCUAGAUGAAUGGAUGGGUGAAUGGAUGGAUAGCAUACUGAAUAAAUGGAUGGAUGGAUGGAUUGAUUUGUGAAUGAAUGGAUGAAUGGAUGGGUAGGUGGGUGGAUGCAUAGGCAAGUAGAUGAAUGAAUAUGUGGGUAGAAGGGUGAGUGGGUGGAUGAAUGGAUGGAUAGGUUGGUAGGUUAAUGUAUUCGUGGAUGGGUGAAUGGAUGGAUGGAUAGAUAGAUGGGAAGGUGGAUGGACAGAUGGAUGGAUGGAUAGAUACUCUUGCGGUCGCACUAGUGUGGAAUUCUCGGGUGUCAAGG
B11: ENSMUSG00000061578.1463|Ksr2|60:64 (ssRNA)
RNA: GGGAGUUCUACAGUCCGACGAUCGCUUCGAUAUCCGCAUGCUAUAGGUGGGUAGAUAGGUAUAUGAAUGAAUGGAUGAAUGGAUGGGUGAAUGGAUGGAUAGCAUACUGAAUAAAUGGAUGGAUGGAUGGAUUGAUUUGUGAAUGAAUGGAUGAAUGGAUGGGUAGGUGGGUGGAUGCAUAGGCAAGUAGAUGAAUGAAUAUGUGGGUAGAAGGGUGAGUGGGUGGAUGAAUGGAUGGAUAGGUUGGUAGGUUAAUGUAUUCGUGGAUGGGUGAAUGGAUGGAUGGAUAGAUAGAUGGGAAGGCUCUUGCGGUCGCACUAGUGUGGAAUUCUCGGGUGUCAAGG
B12: ENSMUSG00000061578.1465|Ksr2|48:52 (ssRNA)
RNA: GGGAGUUCUACAGUCCGACGAUCGCUUCGAUAUCCGCAUGCUAUAGGUAUAUGAAUGAAUGGAUGAAUGGAUGGGUGAAUGGAUGGAUAGCAUACUGAAUAAAUGGAUGGAUGGAUGGAUUGAUUUGUGAAUGAAUGGAUGAAUGGAUGGGUAGGUGGGUGGAUGCAUAGGCAAGUAGAUGAAUGAAUAUGUGGGUAGAAGGGUGAGUGGGUGGAUGAAUGGAUGGAUAGGUUGGUAGGUUAAUGUAUUCGUGGAUGGGUGAAUGGAUGGAUGGAUAGAUAGAUGGGAAGGUGGAUGGACAGACUCUUGCGGUCGCACUAGUGUGGAAUUCUCGGGUGUCAAGG
B13: ENSMUSG00000029636.74|Wasf3 (ssRNA)
RNA: GGGAGUUCUACAGUCCGACGAUCGCUUCGAUAUCCGCAUGCUACCCACGUCAGCUCUCUGCAAGAUCACUGGCUGUGUGUCUCAGUGAUGUCUUCCAACCAGUGGGUGAUACGUUUUCCUGUUUCUUCCCUUUGCAAAUUGAAUUCCAGGUAGAUAUGGUUGUAGAGGGGAAAGUUUAACAAAUCAGAAUGAAAUGUUUGUCUGUUUGCACACUGGGCCUGGUGGCCUCCAAGGAAAUGUGUACGAUCGUUUGCUUUCUCUAUCUUGGCGCUUGCAACCGAGAGCGGCCAUUUUUAUGAGGGGCUCUUGCGGUCGCACUAGUGUGGAAUUCUCGGGUGUCAAGG

What follows are binders tested against TDP-43 (Homo sapiens, UniProt Q13148 1-414) (assay: RNA Bind-n-Seq with designed 260-mer pool; 25 mM Tris-HCl, 150 mM KCl, 3 mM MgCl2, BSA (printed 500 mg/mL), 20 units/mL SUPERase IN; pH not stated; 500 nM RNA pool, 1 h, 4 C; TDP-43 5, 50, 500 nM; high values mean tight binding). Details: protein: recombinant; tags: SBP (GST cleaved off with PreScission; pGEX-GST-SBP).
How it was run: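 An in vitro-transcribed pool of 260-nt 3′ UTR oligos (500 nM) was incubated for 1 h at 4 °C with recombinant SBP-tagged TDP-43 at 5, 50 or 500 nM held on streptavidin beads. The buffer contained 25 mM Tris-HCl, 150 mM KCl, 3 mM MgCl2, BSA and SUPERase IN. Biotin-eluted bound RNA was sequenced, and binding, R, is each oligo's normalized read abundance in the bound sample over that in input.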

Sequence of TDP-43 (Q13148 whole entry): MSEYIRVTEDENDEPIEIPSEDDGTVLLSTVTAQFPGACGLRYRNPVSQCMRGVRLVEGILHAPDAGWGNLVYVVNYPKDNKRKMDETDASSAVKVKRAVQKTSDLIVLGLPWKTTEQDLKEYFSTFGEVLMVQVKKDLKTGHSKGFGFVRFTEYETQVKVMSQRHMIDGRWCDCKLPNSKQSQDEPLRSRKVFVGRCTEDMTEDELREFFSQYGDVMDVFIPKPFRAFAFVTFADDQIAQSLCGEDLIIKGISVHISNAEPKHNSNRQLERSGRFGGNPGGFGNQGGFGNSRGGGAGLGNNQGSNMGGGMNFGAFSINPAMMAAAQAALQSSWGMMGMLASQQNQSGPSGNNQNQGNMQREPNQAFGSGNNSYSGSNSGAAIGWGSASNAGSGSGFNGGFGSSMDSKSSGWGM

Row | Binder | binding signal
1 | B1 | 0.125 R (bound/input frequency ratio)
2 | B2 | 0.616 R (bound/input frequency ratio)
3 | B3 | 0.762 R (bound/input frequency ratio)
4 | B4 | 0.904 R (bound/input frequency ratio)
5 | B5 | 5.45 R (bound/input frequency ratio)
6 | B6 | 6.95 R (bound/input frequency ratio)
7 | B7 | 5.88 R (bound/input frequency ratio)
8 | B8 | 6.51 R (bound/input frequency ratio)
9 | B9 | 12.1 R (bound/input frequency ratio)
10 | B10 | 8.93 R (bound/input frequency ratio)
11 | B11 | 4.6 R (bound/input frequency ratio)
12 | B12 | 5.93 R (bound/input frequency ratio)
13 | B13 | 2.22 R (bound/input frequency ratio)
